Potency data for 24 compounds are collected here from PubChem BioAssay (NCATS).

Results filed as inconclusive are left out. Calls of active or inactive are those of the source. Calls follow the shape of the dose curve; as a rule, active = well fitted curve in the direction sought with a large enough effect; inconclusive = small, poorly fitted or top-dose-only effect, or another doubt; inactive = no such curve, though single readings can be large; an effect the other way counts as inactive or inconclusive. Non-standard residues stand in square brackets, D forms with d. Residues, ends and D or L forms follow the SMILES beside them. *: point of attachment. Nva = CCC[C@H](N)C(=O)O; Cbz = O=C(OCc1ccccc1)*

Assay [1] can be described thus: NS1 protein of Zika virus - qHTS assay to identify small molecule inhibitors in human HEK 293 cells (AID 1347053). Also: nearly all actives have a fitted effect of over 55% in size. The method, boiled down:
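Readout was TR-FRET using paired anti-NS1 antibodies after 24 h infection of HEK 293 cells with ZIKV MR766 (MOI = 0.5). Compound preceded virus by 1 h; reduced signal reflects lower NS1 expression.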

Assay [2] is described as follows: qHTS of pediatric cancer cell lines to identify multiple opportunities for drug repurposing: Primary screen for DAOY cells (AID 1347090). Also: nearly all actives have a fitted effect of over 55% in size. The method, boiled down:
(§1)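 Viability measured as metabolically active cells via CellTiter-Glo luminescence following 48 hours of compound exposure, 11-point dilutions in confirmatory testing. 500-1,000 cells/well plated 5 hours before dosing; controls were DMSO and 2.3 µM bortezomib.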

Assay [3] is described as follows: qHTS of pediatric cancer cell lines to identify multiple opportunities for drug repurposing: Primary screen for SJ-GBM2 cells (AID 1347091). The method, boiled down:
as §1

Assay [4] can be described thus: qHTS of pediatric cancer cell lines to identify multiple opportunities for drug repurposing: Primary screen for SK-N-MC cells (AID 1347093). A digest of the protocol: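 Metabolically active cells were quantified by ATP-dependent luminescence (CellTiter-Glo, 15 min at room temperature) following 48 h treatment. Cells had been plated at 500-1,000 per well and settled for 5 h beforehand.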

Assay [5] can be described thus: qHTS of pediatric cancer cell lines to identify multiple opportunities for drug repurposing: Primary screen for A673 cells (AID 1347092). Also: nearly all actives have a fitted effect of over 45% in size. The method, boiled down: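 Cell viability of A673 measured by CellTiter-Glo ATP luminescence after 48 hours compound exposure. Dilution series spanned 0.78 nM to 46 µM (MIPE, 11-point) or 0.59 nM to 46 µM (NPC, 8-point); bortezomib 2.3 uM positive control.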

Assay [6] in a line: qHTS of pediatric cancer cell lines to identify multiple opportunities for drug repurposing: Primary screen for TC32 cells (AID 1347089). Also: nearly all actives have a fitted effect of over 60% in size. The method, boiled down: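 Luminescent ATP read-out (CellTiter-Glo) of metabolically active TC32 cells after 48 h exposure. Concentration-response curves came from 11-point (MIPE, 0.78 nM–46 µM) or 8-point (NPC, 0.59 nM–46 µM) primary titrations; follow-up used 11 points.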
Potency is read from the fitted curve at half-maximal effect.

As to `COc1cc2c(Nc3ccc(Cl)c(Cl)c3F)ncnc2cc1OCC1C[C@@H]2CN(C)C[C@H]2C1`, the Potency entry in assay [1] was “inactive”. Further, the results for the Potency in assay [2], in assay [3] and in assay [4] were 935 nM (active), 7430 nM (active) and 2960 nM (active), respectively.

Regarding `COc1cc(O)c2c(c1)C1OC1C[C@H](O)[C@H](O)C(=O)C=CC[C@H](C)OC2=O` (stereo partly specified), the Potency is 11800 nM (active) in assay [1]; 7430 nM (active) in assay [2]; 8330 nM (active) in assay [3]; 5900 nM (active) in assay [5]; 2350 nM (active) in assay [4].

On to `C[C@@H]1C(=O)O[C@H]2CC34[C@H]5C[C@@H](C(C)(C)C)C36[C@H](OC(=O)[C@@H]6O)O[C@@]4(C(=O)O5)[C@]21O` (stereo partly specified), for which the Potency result in assay [1], in assay [2], in assay [3], in assay [5] and in assay [4] was “inactive” each time.

On to `CCC[C@@H](C=O)NC(=O)[C@H](CC(C)C)NC(=O)[C@H](CC(C)C)NC(=O)OCc1ccccc1` (Cbz-Leu-Leu-[Nva]-aldehyde), for which the Potency in assay [1] is 3320 nM (active); in assay [2] it was 935 nM (active); in assay [3], 296 nM (active); in assay [5], 590 nM (active); in assay [4], 105 nM (active).

Consider `N#Cc1cc(NC(=O)Nc2nnc(-c3ccncc3)s2)ccc1-c1cn[nH]c1`, for which the Potency entry in assay [1], in assay [2], in assay [5] and in assay [4] was “inactive” each time.

For `COc1cc(C[C@@H](CO)[C@H](CO)Cc2ccc(O)c(OC)c2)ccc1O`, in assay [1], the Potency entry is “inactive”. The Potency in assay [2] is 469 nM (active); in assay [5], 187 nM (active); in assay [4] it was 209 nM (active).

In the case of `C[C@@]12C(=O)OC(=O)[C@@]1(C)C1CCC2O1`, the Potency in assay [1] was 3720 nM (active); in assay [2], 2960 nM (active); in assay [3], 2090 nM (active); in assay [5], 4690 nM (active); in assay [4], 2350 nM (active).

On to `CN[C@@H]1C[C@H]2O[C@@](C)([C@H]1OC)n1c3ccccc3c3c4c(c5c6ccccc6n2c5c31)C(=O)N[C@H]4O`, for which the Potency is 418 nM (active) in assay [1], 469 nM (active) in assay [2], 296 nM (active) in assay [5] and 37.2 nM (active) in assay [4].

Take `CN(C)CC[C@H](c1ccc(Cl)cc1)c1ccccn1`: the Potency entry in assay [1] and in assay [3] was “inactive” in each case. The Potency in assay [2] was 23500 nM (active); in assay [4], 10500 nM (active).

On to `CC(C)n1cnc2c(NCCc3ccc(O)cc3)nc(-c3csc4ccccc34)nc21`, for which the Potency in assay [1] was 26400 nM (active); in assay [2], 11800 nM (active); in assay [5], 1180 nM (active); in assay [4] it was 3320 nM (active).

In the case of `Cc1cc(Nc2ncc3c(n2)N(C)C(=O)N(c2cc(NC(=O)c4cccc(C(F)(F)F)c4)ccc2C)C3)n(C)n1`, the Potency result in assay [1] is “inactive”. For the same compound, the Potency in assay [2] was 935 nM (active); in assay [3] it was 296 nM (active); in assay [5] it was 372 nM (active); in assay [4], 209 nM (active).

Consider `OC[C@H]1OC(O)C[C@@H](O)[C@H]1O` (stereo partly specified), for which the Potency result in assay [1], in assay [2], in assay [3], in assay [5] and in assay [4] was “inactive” each time.

Turning to `Oc1ccc(-c2ccc(-c3cc(Nc4cccc(CNC5CC5)c4)n[nH]3)cc2)c(O)c1`, the Potency in assay [1] is 1180 nM (active); in assay [2] it was 14800 nM (active); in assay [3] it was 1480 nM (active); in assay [5], 935 nM (active); in assay [4], 372 nM (active).

For `CC1=C(C(=O)Nc2cc3cn[nH]c3cc2F)C(c2ccc(Cl)cc2F)N=C(c2ccnc(Cl)c2)N1` (stereo unspecified), the Potency result in assay [1] and in assay [2] was “inactive” each time. Further, the Potency in assay [3] was 5900 nM (active); in assay [4], 11800 nM (active).

Regarding `CC(=O)OCC(=O)[C@@]1(O)CC[C@H]2[C@@H]3CCC4=CC(=O)CC[C@]4(C)[C@@H]3C(=O)C[C@@]21C`, the Potency result in assay [1], in assay [2], in assay [3], in assay [5] and in assay [4] was “inactive” in each case.

Regarding `Cn1cnc(=N)c2[nH]cnc21`, in assay [1], the Potency entry was “inactive”. Besides, the Potency was 1180 nM (active) in assay [2], 1480 nM (active) in assay [3], 187 nM (active) in assay [5] and 83.3 nM (active) in assay [4].

`CS[C@H]1SC[C@@H]2C(=O)N(C)[C@H](C(C)C)C(=O)OC[C@H](NC(=O)c3cnc4ccccc4n3)C(=O)N[C@H](C)C(=O)N(C)[C@@H]1C(=O)N(C)[C@H](C(C)C)C(=O)OC[C@H](NC(=O)c1cnc3ccccc3n1)C(=O)N[C@H](C)C(=O)N2C`: the Potency is 16.6 nM (active) in assay [1], 7.4 nM (active) in assay [2], 2.3 nM (active) in assay [5] and 1.3 nM (active) in assay [4].

In the case of `O=C(Nc1cc2cc[nH]c2cn1)c1ccccc1`, the Potency result in assay [1] is “inactive”. For the same compound, the Potency in assay [2] was 14800 nM (active); in assay [3], 14800 nM (active); in assay [5], 7430 nM (active); in assay [4], 11800 nM (active).

Take `CC(O)(C#Cc1ccc2c(c1)N(c1nc(N)ncc1Cl)CC2)c1nccs1` (stereo unspecified): the Potency result in assay [6] was “inactive”. Further, the Potency in assay [2] is 7430 nM (active); in assay [3], 13200 nM (active); in assay [5], 5900 nM (active); in assay [4], 2350 nM (active).

As for `C=CCNC1=C2C[C@@H](C)C[C@H](OC)[C@@H](O)[C@@H](C)C=C(C)[C@H](OC(N)=O)[C@@H](OC)C=CC=C(C)C(=O)NC(=CC1=O)C2=O`, the Potency in assay [6] was 1170 nM (active); in assay [2] it was 2960 nM (active); in assay [3] it was 590 nM (active); in assay [5], 1480 nM (active); in assay [4], 1660 nM (active).

As to `CC[C@@]1([C@@H]2O[C@@H]([C@H]3O[C@@](O)(CO)[C@H](C)C[C@H]3C)C[C@H]2C)CC[C@H]([C@]2(C)CC[C@]3(C[C@H](O)[C@@H](C)[C@@H]([C@@H](C)[C@@H](OC)[C@H](C)C(=O)O)O3)O2)O1`, the values for the Potency in assay [1], in assay [3] and in assay [5] were 1290 nM (active), 288 nM (active) and 162 nM (active), respectively.

Turning to `FC(F)(F)c1ccc(Nc2nc3ccc(Oc4ccnc(-c5ncc(C(F)(F)F)[nH]5)c4)cc3[nH]2)cc1`, the Potency entry in assay [6] is “inactive”. The Potency in assay [2] was 18700 nM (active); in assay [3], 16600 nM (active); in assay [4], 4180 nM (active).

Consider `O=C(O)c1ccc(Nc2ncc3c(n2)-c2ccc(Cl)cc2C(c2c(F)cccc2F)=NC3)cc1`, for which the Potency entry in assay [1] was “inactive”. The Potency in assay [5] is 4690 nM (active); in assay [4], 662 nM (active).

As for `CC(=O)O[C@@]12CO[C@H]1C[C@H](O)[C@@]1(C)C(=O)[C@H](O)C3=C(C)[C@@H](OC(=O)C(O)[C@@H](NC(=O)OC(C)(C)C)c4ccccc4)C[C@@](O)([C@@H](OC(=O)c4ccccc4)[C@@H]21)C3(C)C` (stereo partly specified), the Potency was 0.1 nM (active) in assay [6], 1 nM (active) in assay [2], 23500 nM (active) in assay [3] and 1 nM (active) in assay [4].
